According to PubChem BioAssay (NCI):
About 79,000 compounds went through this panel and 15% of them were active in at least one assay; those are over-represented in the sample as a whole. Rule as the data show it: active = growth inhibition above about 70%; inactive = the rest.

Tests used:
[1] = NCI Yeast Anticancer Drug Screen. Data for the rad50 strain (AID 155);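 also: 0% = growth of vehicle-only cultures of the same strain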; settings: S. cerevisiae rad50 strain growth inhibition; at 50.0 µM; stronger effect = higher value
Procedure, shortened: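 Cells are treated with compound, grown, and their growth is then scored against vehicle-only cultures of the same repair-deficient yeast strain.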

[2] = NCI Yeast Anticancer Drug Screen. Data for the mec2-1 strain (AID 157); settings: S. cerevisiae mec2-1 strain, at 50.0 µM, stronger effect = higher value
Procedure, shortened: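 Readout is yeast growth inhibition, normalised to vehicle-treated controls, in the mec2-1 strain exposed to compound.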

[3] = NCI Yeast Anticancer Drug Screen. Data for the sgs1 mgt1 strain (AID 161);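 also: 0% = growth of cultures given vehicle only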; settings: S. cerevisiae sgs1 mgt1 strain, at 50.0 µM, stronger effect = higher value
Procedure, shortened: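 Percent growth inhibition was derived by comparing compound-exposed mutant yeast with vehicle-exposed cultures. The strain carries alterations in DNA damage repair.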

[4] = NCI Yeast Anticancer Drug Screen. Data for the bub3 strain (AID 167); settings: S. cerevisiae bub3 mutant strain, at 50.0 µM, stronger effect = higher value
Procedure, shortened: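 Part of a panel of yeast mutants defective in DNA damage repair or cell cycle regulation. Each strain is grown with compound, and inhibition is calculated relative to solvent-treated cultures.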

[5] = NCI Yeast Anticancer Drug Screen. Data for the mlh1 rad18 strain (AID 175); settings: S. cerevisiae mlh1 rad18 strain growth inhibition; at 50.0 µM; stronger effect = higher value
Procedure, shortened: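 Test agents were incubated with a yeast strain of defined genotype (DNA damage repair defect). Inhibition of growth was derived by comparison with vehicle-exposed cultures.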

[6] = NCI Yeast Anticancer Drug Screen. Data for the cln2 rad14 strain (AID 165);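 also: 0% = growth equal to vehicle treated cultures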; settings: S. cerevisiae cln2 rad14 strain, at 50.0 µM, stronger effect = higher value
Procedure, shortened: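 Relative to vehicle controls, growth inhibition of compound-treated cln2 rad14 yeast was recorded.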

Measured: growth inhibition

CC1CCOC(c2ccc(O)cc2)O1 (centres undefined)
inactive: [1] -4.05% | [2] -13.1% | [3] -4.65% | [4] -14.4% | [5] -3.75%

O=CNc1ccccc1Cc1ccccc1
inactive: [1] 13.2% | [2] -24% | [3] 4.5% | [4] 4.25% | [5] 1.65%

CCOC(=O)c1ccc(NC(=S)NC(=O)c2cccc([N+](=O)[O-])c2)cc1
inactive: [1] -3.15% | [2] 6.55% | [3] 16.1% | [4] 15.1% | [5] 15.2%

COc1ccc(/C=N/NC=O)cc1OC
inactive: [1] 7.35% | [2] 6.5% | [3] 1.2% | [4] -12.5% | [5] -2.85%

Cc1ccc(S(=O)(=O)OCCOCCOc2ccc(C(C)(C)CC(C)(C)C)cc2)cc1
inactive: [1] 49.7% | [2] 1.05% | [3] 34% | [4] 3.8% | [5] 27%

CC1OC(OC2C(OC(=O)[C@@H]3CC(C)(C)C[C@H]4C5=CC[C@@H]6[C@@]7(C)C[C@H](O)[C@H](OC8OC(CO)C(O)C(O)C8O)[C@@](C)(CO)[C@@H]7[C@H](O)C[C@@]6(C)[C@]5(C)CC[C@@]34C)OCC(O)C2O)C(O)C(O)C1O (some centres undefined)
inactive: [1] -22.4% | [2] -20.7% | [3] -18.1% | [4] -1.8% | [5] -64.4%

CC1(C)CCNc2ccccc2S1
inactive: [1] -0.55% | [2] 1.7% | [3] 2.05% | [4] -11.1% | [5] -14.6%

CC(=O)OC1CC(OC(C)=O)C(OC(C)=O)C(C)O1 (centres undefined)
inactive: [1] 1.15% | [2] 17.9% | [3] 4.7% | [4] -1.85% | [5] 5.45%

Fc1ccc2nncc(SCc3ccc(Cl)cc3)c2c1
inactive: [1] -4.1% | [2] 2.25% | [3] 4% | [4] 4.85% | [5] -0.65%

N#Cc1c(-c2ccc(Cl)cc2)c2c(n(C3OC(CO)C(O)C(O)C3O)c1=S)CCC2 (centres undefined)
inactive: [1] 12.5% | [2] 32.1% | [3] 61.3% | [4] 50.4% | [5] 42.4%

COC(=O)C1OC1C(=O)OC (centres undefined)
inactive: [1] -17.4% | [2] -26.5% | [3] 1.15% | [4] 12.3% | [5] 1.6%

Cc1cc(C)nc(C)c1
inactive: [1] -22.2% | [2] -15.1% | [3] -14.2% | [4] -3.4% | [5] 23.9%

COc1cc2c(cc1OC)C(N)CC2=O (centres undefined)
inactive: [1] 3.15% | [2] 1.4% | [3] -7.25% | [4] 0.5% | [5] -75.3%

COC(=O)/C(C#N)=C\N1CCNC1=S
inactive: [1] -54.8% | [2] -62.8% | [3] -35.9% | [4] -10.4% | [5] -19.5%

S=c1nc[nH]c2c1CNC2
inactive: [1] -8.2% | [2] 10.9% | [3] -5.4% | [4] 5.25% | [5] -6.15%

C/C([O-])=C(/c1nc(-c2ccc([N+](=O)[O-])o2)no1)[n+]1cc(C)ccc1C
inactive: [1] 19.3% | [2] 14% | [3] 18.9% | [4] 7.55% | [5] 16.1%

COc1ccc(C(O)Cc2cc(=O)cc(-c3ccccc3)[nH]2)cc1 (centres undefined)
inactive: [1] 2.2% | [2] -4.95% | [3] 2.2% | [4] 9.85% | [5] -1.4%

Cc1cc(Cl)ccc1NC(=O)C(=O)C(C(=O)c1ccccc1)C1OC(=O)c2ccccc21 (centres undefined)
inactive: [1] 20.9% | [2] -7.45% | [3] 14.2% | [4] -3.25% | [5] -9.75%

C(CC1CCNCC1)CC1CCNCC1
inactive: [1] -39.7% | [2] -19.1% | [3] -20.3% | [5] -64.7%

CCCCCCCCCCCCc1ccc(CS)cc1
inactive: [1] 40.9% | [2] 36.3% | [3] 54% | [4] 51.3% | [5] 32.6%

S=c1cc(-c2ccccc2)oc2ccccc12
inactive: [1] 9.35% | [2] 10.8% | [3] -1.1% | [4] 4.85% | [5] -2.8%

CC(C)(C)NN=C1C(C)(C)C(=NNC(C)(C)C)C1(C)C
inactive: [1] -24% | [2] -30.1% | [3] -13.8% | [4] -23.1% | [5] -10.9%

Cc1cc(N=Nc2c(O)c3ccccc3[nH]c2=O)ccc1N=Nc1ccc(C(=O)O)cc1
inactive: [1] 1.65% | [2] -9.15% | [3] 3.5% | [4] -14.1% | [5] -8.05%

Oc1ccc(Br)cc1C1Nc2ccccc2S1 (centres undefined)
inactive: [1] 0.65% | [2] 6.15% | [3] 0.4% | [4] 5.15% | [5] -1.85%

N#C[C@H]1CC2C=CC1C2 (some centres undefined)
inactive: [1] 12.2% | [2] -20% | [3] 0.7% | [4] 0.8% | [5] 15.7%

O=C(O)c1ccc(OC2CCCCC2)cc1
inactive: [1] 6.85% | [2] 12.1% | [3] 42.1% | [4] 11.4% | [5] 30.9%

O=C1CC(c2ccccc2)Oc2cc(O)cc(O)c21 (centres undefined)
inactive: [1] 9.1% | [2] -30.8% | [3] 9.2% | [4] -14.4% | [5] 16.7%

CS(=O)(=O)OCCCCOS(C)(=O)=O
inactive: [1] -9.5% | [2] -23.9% | [3] 8.55% | [4] 12.1% | [5] 0.05%

CCOc1ccc(NC(=O)c2c(N/N=C/c3ccc(OC)cc3)nc(=O)[nH]c2C)cc1
inactive: [1] -14.2% | [2] -31.5% | [3] -21.6% | [4] -15.6% | [5] -28.7%

NC(Cc1c[nH]c2ccc(Br)cc12)C(=O)O (centres undefined)
inactive: [1] -29.4% | [2] -26.7% | [3] -17.9% | [4] -29.8% | [5] -38.1%

Cc1ccc(C(=O)N/N=C/c2ccccc2Cl)cc1
inactive: [1] -3.15% | [2] 49.1% | [3] 33.8% | [4] 34.9% | [5] 26.6%

C=CC(C)(C)/C=C/C=O
inactive: [1] -18.8% | [2] -15.1% | [3] -12.1% | [4] 24.6% | [5] -32.1%

CC(=O)Nc1ccc2c(c1)CCCC2
inactive: [1] 5.75% | [2] -4.45% | [3] -0.8% | [4] -2.95% | [5] -16.4%

Nc1nc(NC(=O)C2=NS(=O)(=O)c3cc(S(N)(=O)=O)c(Cl)cc3N2)n[nH]1
inactive: [1] -8.9% | [2] -26.2% | [6] 9.7% | [4] 0.7% | [5] -2.3%
